Bioassay records from PubChem.
KAT2A inh: GCN5L2 (KAT2A) acetyltransferase inhibition; Q92830; Potency, µM (doses to about 58.9 µM), inactives show at the top dose activity change, negative = inhibition, usual class: inhibitors; GCN5L2 HAT assay, ThioGlo1 CoA-SH fluorescence; actives 0.21% (n = 390,000); AID 504327; note: potency is the fitted concentration of half-maximal effect; % is set by controls: 0 for no effect and ±100 for the full control effect
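Free CoA generated was detected with ThioGlo1 (50uM) fluorescence at Ex340nm/Em540nm, read immediately and after 20 min at room temperature. Enzyme, 20 nM in HEPES pH 7.5 buffer, saw compounds 15 min before adding 75uM H3(1-25) peptide and 70uM acetyl-CoA.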
Pol eta inh-1: blocks human DNA polymerase eta activity | actives 1.2% (n = 390,000) | recombinant Pol eta, fluorescent DNA replication assay | Potency, µM (doses to about 114 µM), for inactives: at the top dose activity change, negative = inhibition, actives largely listed as inhibitors | Q9Y253 | AID 588591; note: potency is the fitted concentration of half-maximal effect; % is set by controls: 0 for no effect and ±100 for the full control effect
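Fluorescent replication assay: 50 nM final substrate added after a 15 min room-temperature compound preincubation with 10 nM enzyme. Signal taken at 0 min and again at 10 min.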
GLS inhibitor: inhibitors of human glutaminase (GLS). O94925. GLS enzymatic activity, qHTS titration. Potency, µM (highest dose often 45.5 µM), inactives show at the top dose activity change, negative = inhibition, hits mostly inhibitors. actives 0.21% (n = 410,000); note: potency is the fitted concentration of half-maximal effect; % is set by controls: 0 for no effect and ±100 for the full control effect
Target sequence (O94925 whole entry, looked up): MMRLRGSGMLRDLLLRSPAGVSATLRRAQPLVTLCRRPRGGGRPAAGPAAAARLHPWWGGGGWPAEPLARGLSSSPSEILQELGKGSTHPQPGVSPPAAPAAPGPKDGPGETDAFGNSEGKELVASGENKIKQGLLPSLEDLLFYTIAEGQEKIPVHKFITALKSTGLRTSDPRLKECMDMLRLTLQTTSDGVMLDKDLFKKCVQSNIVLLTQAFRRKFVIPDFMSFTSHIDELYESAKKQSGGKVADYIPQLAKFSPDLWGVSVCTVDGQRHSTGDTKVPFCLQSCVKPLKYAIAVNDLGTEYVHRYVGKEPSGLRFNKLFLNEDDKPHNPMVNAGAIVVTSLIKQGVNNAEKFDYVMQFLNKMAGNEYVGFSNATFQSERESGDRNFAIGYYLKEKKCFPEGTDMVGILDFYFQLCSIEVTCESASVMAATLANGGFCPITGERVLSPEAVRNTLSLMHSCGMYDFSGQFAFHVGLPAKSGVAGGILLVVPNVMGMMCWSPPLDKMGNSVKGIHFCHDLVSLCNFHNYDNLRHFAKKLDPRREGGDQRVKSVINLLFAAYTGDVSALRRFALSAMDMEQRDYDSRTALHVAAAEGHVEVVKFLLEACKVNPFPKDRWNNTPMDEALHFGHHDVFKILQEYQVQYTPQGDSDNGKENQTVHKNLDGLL
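Coupled fluorescence readout: glutamate oxidase/HRP/Amplex Red detect glutamate formed by hKGA from L-glutamine (1 mM solution added). Buffer 45 mM KH2PO4 pH 8.2, 0.02% Tween-20; reads at t0 and 30 min RT.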
POLB inh: blocks human DNA polymerase beta activity; Pol beta primer extension/strand displacement, fluorescence kinetic; Potency, µM (doses to about 114 µM), without a hit: at the highest dose activity change, negative = inhibition, hits mostly inhibitors; actives 1.3% (n = 340,000); AID 485314; note: potency is the fitted concentration of half-maximal effect; % is set by controls: 0 for no effect and ±100 for the full control effect
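10 nM enzyme + cpd, 15 min RT; start with substrate 50 nM final; read 0 min and after 10 min RT. Corrected, normalized data; 4-parameter Hill curve fit.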
Pol kappa inh-1: blocks human DNA polymerase kappa activity; AID 588579; purified Pol kappa, fluorescent DNA synthesis assay, 10 min; actives 0.53% (n = 400,000); Potency, µM (highest dose often 107 µM), for the others: at the top dose activity, negative = inhibition, actives largely listed as inhibitors; note: potency is the fitted concentration of half-maximal effect; % is set by controls: 0 for no effect and ±100 for the full control effect
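Readout: fluorescence, taken kinetically at 0 and 10 min. Conditions: 10 nM Pol kappa, 15 min RT compound preincubation, 50 nM substrate final. Controls: enzyme-free buffer wells.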
Pol iota inh: blocks human DNA polymerase iota activity | Q9UNA4 | Pol iota fluorescent replication assay, 10 min | Potency, µM (top dose mostly 115 µM), for the others: at the highest dose activity, negative = inhibition, hits mostly inhibitors | actives 1% (n = 390,000); note: potency is the fitted concentration of half-maximal effect
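Fluorescent replication assay read twice, at 0 min and 10 min after adding 50 nM (final) substrate. Enzyme (10 nM) and compounds were first incubated 15 min at room temperature; enzyme-free buffer wells were negative controls.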
GALK confirm: galactokinase (human) inhibition, confirmation; purified GALK, Kinase-Glo ATP depletion luminescence; Potency, µM (doses to about 115 µM), for the others: at the top dose activity, negative = inhibition, actives largely listed as inhibitors; shares compounds with Pol eta inh-1; actives 70% (n = 150); AID 2015
Redox cycling: generates H2O2 by redox cycling, flagging GALK artifacts; actives 40% (n = 150); Potency, µM (top dose mostly 115 µM), inactives show at the top dose activity change, negative = H2O2 signal, usual class: inhibitors; AID 2035; shares compounds with Pol eta inh-1; Phenol red-HRP H2O2 redox cycling, absorbance 600 nm
HEK293 viability: HEK-293 cytotoxicity, GALK inhibitor secondary | actives 10% (n = 170) | HEK-293 viability, ATP luminescence (CellTiter-Glo), 24/48 h | shares compounds with Pol eta inh-1 | Potency, µM (titrated, usually from 46.1 µM), inactives show top-dose activity change, negative = cytotoxicity, actives largely listed as inhibitors; note: potency is the fitted concentration of half-maximal effect; % is set by controls: 0 for no effect and ±100 for the full control effect
Pol kappa inh-2: confirmation of human DNA polymerase kappa inhibitors | purified Pol-kappa, fluorescent strand-displacement substrate | actives 76% (n = 920) | Potency, µM, usual class: inhibitors | shares compounds with Pol eta inh-1; note: potency is the fitted concentration of half-maximal effect
Pol eta inh-2: confirmation of human DNA polymerase eta inhibitors. shares compounds with Pol eta inh-1. Pol eta primer extension, TAMRA/BHQ fluorescence, 10 min. Potency, µM, most hits filed as inhibitors. actives 64% (n = 2,600). AID 720502; note: potency is the fitted concentration of half-maximal effect
* = called active by the depositor; ? = inconclusive; . = not tested or not shown; [ ] = another dose, or the depositor's remark. In the library only some 2.4% were active in any assay of this set; here they are far more common. Calls come from the whole dose curve; as a rule, active = well fitted curve in the direction sought with a large enough effect; inconclusive = small, poorly fitted or top-dose-only effect, or another doubt; inactive = no such curve, though single readings can be large; an effect the other way counts as inactive or inconclusive.

SMILES	KAT2A inh	Pol eta inh-1	GLS inhibitor	POLB inh	Pol kappa inh-1	Pol iota inh	Pol eta inh-2	others
COc1ccc(S(=O)(=O)NCC(c2ccco2)S(=O)(=O)c2cccs2)cc1C (stereo not given)	-15%	-26%	-1%	-6%	1%[60.1 µM]	33%	.
Cc1ccc(S(=O)(=O)NN2C(=O)/C(=C/c3cccn3C)SC2=S)cc1	3%	.	.	?	.	.	.
COc1cc(NS(=O)(=O)c2ccc(NC(=S)NC(=O)c3sc4cc(F)ccc4c3Cl)cc2)nc(OC)n1	5%	45µM*	-3%	32%	1%	?	43*
Cc1ccc(-c2csc3ncn(CC#N)c(=O)c23)cc1C	-12%	20µM*	-10%	32µM*	79µM*	28µM*	54*	Pol kappa inh-2=60*
O=C(Oc1cccc([N+](=O)[O-])c1)c1ccc2c(=O)n3c(nc2c1)CCC3	-9%	28µM*	-2%	.	?	40µM*	76*
COCCNC(=O)c1cc(-c2cccnc2)nc2ccc(Br)cc12	-5%	6%	.	-1%	-5%	18%	.
COc1ccc(-c2cc(C(=O)N3CCN(c4ccccc4O)CC3)c3ccccc3n2)cc1	-11%	-18%	7%	.	3%	15%	.
Cc1cc(NC2=CC(=O)C(=O)c3ccccc32)no1	.	22µM*	-13%	.	-12%	?	?
O=c1[nH]c(/C=C/c2ccc([N+](=O)[O-])cc2)c([N+](=O)[O-])c(=O)[nH]1	-7%	45µM*	9%	-3%	-4%	?	?	GALK confirm=38µM*;Redox cycling=-2%;HEK293 viability=6%
Cc1cc(C)nc(SCC(=O)NNS(=O)(=O)c2ccc(C#N)cc2)n1	-5%	13µM*	-6%	.	?	18µM*	76*	Pol kappa inh-2=?
Cc1ccc(-c2ccc(CCC(=O)O)n2Cc2ccco2)cc1	-4%[0.501 µM]	22µM*	10%	?	-28%	?	?
O=C1Nc2ccccc2Oc2cc(Oc3ccccc3)ccc21	-13%	.	0%	-42%	?	79µM*	?
COc1ccc(N2CCN(C(=O)CS(=O)(=O)c3cccc4nsnc34)CC2)cc1	-12%	-9%	20%	-28%	-11%[60.1 µM]	6%	.
Cc1cc(C)c(OCCOCCn2c(-c3ccc(Cl)cc3)nc3ccccc3c2=O)c(C)c1	-8%	1%	-1%	7%	-11%	6%	.
COc1ccc(CC(=O)OCC(=O)Nc2ccc(Cl)cc2C)cc1	-1%	-12%	3%	.	-15%	55%	.
Cc1c(C(=O)Nc2ccccc2)sc2nc(-c3cc4cc(Cl)ccc4oc3=O)[nH]c(=O)c12	-12%	-8%	-5%	0%	-7%	-6%	.
CN=c1scc(-c2cccs2)n1/N=C/c1ccc(O)c(O)c1O	0%	?	?	2.8µM*	?	?	76*
CN(C)C1(CN=Cc2cc(Cl)cc([N+](=O)[O-])c2O)CCCCC1	-22%	?	-2%	14µM*	?	?	?
O=C(N/N=C/c1ccoc1)c1ccc(Cl)cc1	-9%	-2%	-4%	-6%	2%	?	.
Fc1ccc(COc2ccc(/C=N/n3cnnc3)cc2)cc1	1%	-10%	-3%	5%	-3%	-20%	.
Nc1c(C(=O)NCc2ccco2)sc2nc3c(cc12)C(=O)CCC3	-27%	32µM*	-10%	32µM*	?	?	54*
CCOC(=O)C1CCCN(C(=O)c2ccccc2NC(=O)c2nsc3ccccc23)C1 (stereo not given)	-2%	1%	-3%	-16%	2%[60.1 µM]	-17%	.
O=c1[nH]c(Nc2ccccc2)cc2ccccc12	-12%	?	16%	6%	-26%	11µM*	.	GALK confirm=42µM*;Redox cycling=21µM*;HEK293 viability=8%
O=C(COC(=O)c1ccccc1Nc1cccc(C(F)(F)F)c1)NCc1ccco1	-9%	20µM*	-11%	40µM*	?	?	67*
CCn1c(=O)c2cc(C(=O)NC3CCCCCC3)sc2c2ccccc21	-7%	-6%	-13%	-6%	-2%	8%	.
SMILES	KAT2A inh	Pol eta inh-1	GLS inhibitor	POLB inh	Pol kappa inh-1	Pol iota inh	Pol eta inh-2	others
COc1ccc(C(CC(=O)N2CCOCC2)c2c(OC)cc(OC)c3c(-c4ccccc4)cc(=O)oc23)cc1 (stereo not given)	?	40µM*	?	35µM*	?	71µM*	?
COc1cccc2c1ncc1c(-c3ccc(C)cc3)nn(-c3cccc([N+](=O)[O-])c3)c12	1%	-13%	1%	10%	-4%[60.1 µM]	5%	.
CCC(=O)N1CCc2cc(CNC(=O)Nc3ccc(OC)cc3OC)ccc21	-8%	-2%	-10%	10%	-7%[60.1 µM]	-14%	.
OCC1OC(OC2C(CO)OC(OC3C(CO)OC(O)C(O)C3O)C(O)C2O)C(O)C(O)C1O (stereo not given)	.	.	0%	.	.	.	.
CC(=O)N(O)C/C=C/c1cccc(Oc2ccccc2)c1	-13%	.	.	.	12%[60.1 µM]	.	.
COc1cc(/C=C2/C(C)=C(C#N)c3nc(N)c(C#N)c(C)c32)ccc1OCC(=O)O	0%	18µM*	-11%	?	89µM*	?	30*
Cc1nn2cc(-c3ccccc3)nc2[nH]c1=O	?	-7%	-4%	23%	-2%	?	.
CN=c1scc(C)n1/N=C/c1ccc(O)c(O)c1O	?	3.5µM*	?	5µM*	13µM*	7.9µM*	54*
